NS1 function inh – qHTS Assay for Inhibitors of Influenza NS1 Protein Function | hit rate 0.4% among 270,000 | Potency, µM (highest dose often 46.1 µM), for inactives: top-dose activity, positive = more growth | AID 2326, 2010; calls by dose curve; further: actives are rising curves; nearly all actives have a fitted effect of over 50% in size
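Compounds were scored for reversing the slow growth caused by influenza A NS1 in S. cerevisiae, measured by optical density at 600 nm. Assay medium contained 2% galactose at pH 6.0; NS1-free yeast of the same strain were the positive control.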
Vaccinia mCherry – qHTS for Stage-Specific Inhibitors of Vaccinia Orthopoxvirus: mCherry Reporter Primary qHTS; Potency, µM (doses to about 36.5 µM), for the others: at the highest dose activity change, negative = inhibition, actives largely listed as inhibitors; hit rate 0.63% among 310,000; Vaccinia virus mCherry reporter infection, fluorescence; AID 720579, 2013; calls by dose curve; tested in A549 cells; further: on the % scale 0 is the no-effect control and ±100 the full control effect; nearly all actives have a fitted effect of over 35% in size
HCV inhibitor – qHTS Assay for Inhibitors of Hepatitis C Virus (HCV); Huh7.5.1 HCVcc-Cre infection, luciferase reporter, 44 h; Potency, µM (doses to about 41.8 µM), without a hit: top-dose activity change, negative = inhibition, most hits filed as inhibitors; hit rate 3.4% among 340,000; further: on the % scale 0 is the no-effect control and ±100 the full control effect
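Whole-lifecycle infectious HCVcc-Cre system; cells 1,000/well, compound then virus (~0.5 moi) added 4 h after plating, 44 h culture. Luciferase read 15 sec following 15 min substrate incubation, room temp.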
Vaccinia Venus – qHTS for Stage-Specific Inhibitors of Vaccinia Orthopoxvirus: Venus Reporter Primary qHTS. Vaccinia virus Venus reporter expression, fluorescence. Potency, µM (series often up to 36.5 µM), without a hit: top-dose activity change, negative = inhibition, most hits filed as inhibitors. hit rate 0.46% among 330,000. AID 720580, 2013; calls by dose curve; tested in A549 cells; further: on the % scale 0 is the no-effect control and ±100 the full control effect; nearly all actives have a fitted effect of over 30% in size
Pf growth 48h – Primary qHTS for delayed death inhibitors of the malarial parasite plastid, 48 hour incubation | P. falciparum luciferase growth in erythrocytes, 48 h | Potency, µM (doses to about 28.7 µM), for inactives: at the top dose activity change, negative = inhibition, usual class: inhibitors | hit rate 5.9% among 310,000; further: on the % scale 0 is the no-effect control and ±100 the full control effect
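A one-generation exposure of luciferase-tagged malaria parasites in RPMI 1640/Albumax erythrocyte culture, 37 C and 5% CO2. Inhibition is inferred from decreased luminescence after adding detection reagent.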
Pf growth 96h – Primary qHTS for delayed death inhibitors of the malarial parasite plastid, 96 hour incubation | P. falciparum luciferase reporter growth, 96 h | Potency, µM (top dose mostly 28.7 µM), for the others: at the highest dose activity change, negative = inhibition, usual class: inhibitors | hit rate 6.9% among 320,000; further: on the % scale 0 is the no-effect control and ±100 the full control effect
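96 h incubation, 37 C, 5% CO2, of luciferase-reporter P. falciparum-infected RBCs (2% hematocrit, 0.05% parasitemia final) with test compounds; endpoint luminescence.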
Active calls of the source: *. Shown are actives, neighbours in structure and some others; about 11% of the full set was active somewhere. Unless noted, the call rests on the fitted dose curve; in most records, active means well fitted inhibition curve with a large enough effect; inconclusive means small, poorly fitted or top-dose-only effect, or another doubt; inactive means no such curve, though single readings can be large or run the other way. Potency means the concentration at half of the fitted maximal effect.

For O=C(NNC1=Nc2cccc3cccc1c23)c1ccc(Br)cc1 the results were NS1 function inh -31%, Vaccinia mCherry inconclusive, HCV inhibitor inconclusive, Vaccinia Venus 10%, Pf growth 48h 12µM* and Pf growth 96h -27%.
For CCOc1cccc(C(=O)Nc2ccc(NC(=O)c3cc4ccccc4o3)c(OC)c2)c1 the results were NS1 function inh 9%, Vaccinia mCherry -8%, HCV inhibitor inconclusive, Vaccinia Venus -2%, Pf growth 48h 8% and Pf growth 96h 50%.
For COc1cccc(/C=C(/C(=O)OCC(=O)NC2CCCC(C)C2C)c2ccccc2)c1 (stereo not drawn) the results were NS1 function inh -18%, Vaccinia mCherry inactive, HCV inhibitor inconclusive, Vaccinia Venus -20%, Pf growth 48h 13µM* and Pf growth 96h inconclusive.
COC(=O)c1[nH]c2cc(OC)c(OC)cc2c1/C=N/Nc1ccccc1 was read as NS1 function inh -2%, HCV inhibitor 10µM*, Pf growth 48h 0% and Pf growth 96h inconclusive.
For COc1ccc(-c2nc3ccc(Cl)cn3c2Nc2ccc(C)cc2)cc1 the results were Vaccinia mCherry -14% and Vaccinia Venus -8%.
Screening COC(=O)[C@@]1(Cc2ccc(F)cc2)[C@H]2c3cc(C(=O)N4CCCC4)n(CCCNc4ncc(C(F)(F)F)cc4Cl)c3C[C@H]2CN1C(=O)c1ccccc1 returned NS1 function inh inconclusive, Vaccinia mCherry -23%, HCV inhibitor -10%, Vaccinia Venus inconclusive, Pf growth 48h 2.1µM* and Pf growth 96h inconclusive.
`COc1cc(NC(=O)c2cc3cccc(OC)c3o2)cc(C(=O)Nc2cccc(C(F)(F)F)c2)c1` gave NS1 function inh 3%, Vaccinia mCherry inconclusive, HCV inhibitor inconclusive, Vaccinia Venus inconclusive, Pf growth 48h 13µM* and Pf growth 96h 10µM*.
For COc1ccc(S(=O)(=O)N2CCN(CC(=O)c3ccc(O)c(O)c3)CC2)cc1 the results were NS1 function inh -8%, HCV inhibitor -17%, Pf growth 48h -3% and Pf growth 96h 15µM*.
Screening COc1cc(/C=N/NC(=O)c2sc(N)c(C#N)c2C)cc(Br)c1O returned NS1 function inh 3%, Vaccinia mCherry inconclusive, HCV inhibitor inconclusive, Vaccinia Venus -11%, Pf growth 48h inconclusive and Pf growth 96h inconclusive.
CNC(=O)c1c(NC(=O)c2ccc(S(=O)(=O)N(C)c3ccccc3)cc2)sc2c1CCN(C(C)C)C2 was read as NS1 function inh inconclusive, HCV inhibitor 11µM*, Pf growth 48h 0.59µM* and Pf growth 96h inconclusive.
COc1ccc(-c2ccc3c(c2)[C@@H]2C[C@H](N(C)C(=O)Nc4ccccc4)[C@H]([C@H](C)O)C(=O)N2CC3)cc1 was read as Vaccinia mCherry inconclusive, HCV inhibitor 2µM* and Vaccinia Venus inconclusive.
For COc1ccc(Br)cc1S(=O)(=O)n1ccnc1C the results were NS1 function inh 12%, Vaccinia mCherry -5%, HCV inhibitor 10%, Vaccinia Venus -6%, Pf growth 48h -7% and Pf growth 96h 94%.
For CCn1c(C)nc2cc(C(=O)NNC(=O)Nc3cccc(Cl)c3)ccc21 the results were NS1 function inh 6%, Vaccinia mCherry -14%, HCV inhibitor -8%, Vaccinia Venus -6%, Pf growth 48h 25% and Pf growth 96h 25%.
O=C(CCn1nnc2ccccc21)Nc1nnc(Cc2ccc(F)cc2)s1 was read as NS1 function inh 6%, HCV inhibitor 5% and Pf growth 48h -5%.
Screening COc1ccccc1N1CCN(C2CCN(C(=O)c3ccc(F)cc3)CC2)CC1 returned NS1 function inh 9%, Vaccinia mCherry -12%, HCV inhibitor 9%, Vaccinia Venus -13%, Pf growth 48h -25% and Pf growth 96h 19%.
`CCOc1ccc(-c2cc(NC(=O)Nc3cccc(C(C)=O)c3)c(C(=O)OC)s2)cc1` gave Vaccinia mCherry -22% and Vaccinia Venus -7%.
CN(C)C(=O)c1ccc(-n2nc(C(F)(F)F)c3c2CCCC3)cc1 was read as NS1 function inh -13%, HCV inhibitor 10µM*, Vaccinia Venus -26%, Pf growth 48h 2% and Pf growth 96h inconclusive.
